# Measurements as given in article PMC7862700, “An all-to-all approach to the identification of sequence-specific readers for epigenetic DNA modifications on cytosine”.
# How the values were obtained:
# Assay in all cases: DAPPL (digital affinity profiling via proximity ligation, sequencing); 10 mM Tris-HCl pH 7.5, 50 mM NaCl, 1 mM DTT, 4% glycerol, room temperature, 30 min; GST-TFs on glutathione beads, 16-mer random dsDNA library, 0.1% formaldehyde crosslink after washing; high values mean tight binding
# FLI1 = biological target: T1, FLI1 (Homo sapiens, UniProt Q01543 1-452); conditions: protein: recombinant; tags: N-terminal GST; dsDNA, one strand shown
# T1 sequence: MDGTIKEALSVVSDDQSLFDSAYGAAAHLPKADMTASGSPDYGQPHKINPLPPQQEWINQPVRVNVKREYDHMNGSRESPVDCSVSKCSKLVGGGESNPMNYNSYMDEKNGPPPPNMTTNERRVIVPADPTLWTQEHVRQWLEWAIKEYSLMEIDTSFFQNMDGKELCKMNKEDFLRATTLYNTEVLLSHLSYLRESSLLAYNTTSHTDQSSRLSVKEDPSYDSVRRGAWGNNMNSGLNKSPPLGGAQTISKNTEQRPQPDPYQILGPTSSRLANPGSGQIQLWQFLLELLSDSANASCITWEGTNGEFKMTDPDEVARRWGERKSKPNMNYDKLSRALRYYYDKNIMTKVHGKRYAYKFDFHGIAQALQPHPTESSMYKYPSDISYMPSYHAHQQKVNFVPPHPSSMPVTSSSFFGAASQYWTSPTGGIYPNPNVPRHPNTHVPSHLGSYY
# Outline: (§1)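 Human transcription factors were made in yeast as GST fusions, captured on glutathione beads and barcoded with DNA. With a tag-only sample included, the pool was incubated with 200 nmole of a random double-stranded 16-mer DNA library in Tris/NaCl/DTT/glycerol buffer at room temperature for 30 min, then crosslinked with 0.1% formaldehyde after washing, ligated by proximity, amplified and sequenced. For binding signal, each hexamer's read frequency for a factor is divided by its frequency for the tag-only sample.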
# ELK1 = biological target: T2, ELK1 (Homo sapiens, UniProt P19419 1-428); conditions: protein: recombinant; tags: N-terminal GST; dsDNA, one strand shown
# T2 sequence: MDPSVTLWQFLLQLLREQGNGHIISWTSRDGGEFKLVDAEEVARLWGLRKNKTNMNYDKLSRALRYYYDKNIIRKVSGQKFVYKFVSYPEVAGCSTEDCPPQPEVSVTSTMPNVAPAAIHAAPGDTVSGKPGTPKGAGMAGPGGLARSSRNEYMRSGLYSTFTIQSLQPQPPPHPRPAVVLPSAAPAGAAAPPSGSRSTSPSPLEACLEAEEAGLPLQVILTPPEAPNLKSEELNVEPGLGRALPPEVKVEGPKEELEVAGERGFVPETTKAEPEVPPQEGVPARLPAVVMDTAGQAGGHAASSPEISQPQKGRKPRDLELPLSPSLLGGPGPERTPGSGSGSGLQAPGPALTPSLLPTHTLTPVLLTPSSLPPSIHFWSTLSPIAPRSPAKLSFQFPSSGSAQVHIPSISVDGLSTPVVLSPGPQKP
# Outline: as §1
# GABPA = biological target: T3, GABPA (Homo sapiens, UniProt Q06546 1-454); conditions: protein: recombinant; tags: N-terminal GST; dsDNA, one strand shown
# T3 sequence: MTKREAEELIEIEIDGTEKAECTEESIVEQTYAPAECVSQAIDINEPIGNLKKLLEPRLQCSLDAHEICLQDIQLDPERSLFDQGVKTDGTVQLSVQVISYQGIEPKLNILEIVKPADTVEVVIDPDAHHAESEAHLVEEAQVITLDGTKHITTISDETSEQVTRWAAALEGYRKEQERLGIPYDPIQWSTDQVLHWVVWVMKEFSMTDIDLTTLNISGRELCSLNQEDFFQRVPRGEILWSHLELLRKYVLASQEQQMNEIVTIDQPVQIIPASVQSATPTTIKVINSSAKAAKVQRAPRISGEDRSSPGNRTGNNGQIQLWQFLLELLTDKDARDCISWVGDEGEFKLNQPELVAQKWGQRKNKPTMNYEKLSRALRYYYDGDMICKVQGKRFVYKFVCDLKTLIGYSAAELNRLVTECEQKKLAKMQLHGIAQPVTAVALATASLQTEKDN
# Outline: as §1
# ERG = biological target: T4, ERG (Homo sapiens, UniProt P11308 1-479); conditions: protein: recombinant; tags: N-terminal GST; dsDNA, one strand shown
# T4 sequence: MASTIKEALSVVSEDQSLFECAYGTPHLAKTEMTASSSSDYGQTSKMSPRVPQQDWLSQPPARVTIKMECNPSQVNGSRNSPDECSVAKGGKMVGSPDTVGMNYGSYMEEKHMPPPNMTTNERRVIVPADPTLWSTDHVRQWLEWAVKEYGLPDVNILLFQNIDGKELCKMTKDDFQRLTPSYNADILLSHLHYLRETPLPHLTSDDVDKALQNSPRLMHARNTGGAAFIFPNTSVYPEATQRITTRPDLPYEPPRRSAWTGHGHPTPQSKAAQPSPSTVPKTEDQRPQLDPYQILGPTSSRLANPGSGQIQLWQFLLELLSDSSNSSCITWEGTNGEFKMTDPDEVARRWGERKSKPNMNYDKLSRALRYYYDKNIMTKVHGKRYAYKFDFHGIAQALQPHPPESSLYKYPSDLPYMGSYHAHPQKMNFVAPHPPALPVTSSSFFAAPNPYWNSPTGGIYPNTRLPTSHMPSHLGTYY
# Outline: as §1
# ELF1 = ELF1 (Homo sapiens, UniProt P32519 1-619); conditions: protein: recombinant; tags: N-terminal GST; dsDNA, one strand shown
# Outline: as §1
# EHF = biological target: T5, EHF (Homo sapiens, UniProt Q9NZC4 1-300); conditions: protein: recombinant; tags: N-terminal GST; dsDNA, one strand shown
# T5 sequence: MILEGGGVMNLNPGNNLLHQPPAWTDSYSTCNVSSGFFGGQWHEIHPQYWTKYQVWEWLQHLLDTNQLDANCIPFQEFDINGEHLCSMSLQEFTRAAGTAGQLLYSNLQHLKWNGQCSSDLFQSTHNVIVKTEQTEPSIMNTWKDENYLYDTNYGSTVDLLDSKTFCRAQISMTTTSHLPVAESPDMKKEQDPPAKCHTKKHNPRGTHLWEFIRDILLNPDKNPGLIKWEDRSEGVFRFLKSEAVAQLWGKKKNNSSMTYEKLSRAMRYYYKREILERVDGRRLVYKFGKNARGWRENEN
# Outline: as §1
# SPI1 = SPI1 (Homo sapiens, UniProt P17947 1-270); conditions: protein: recombinant; tags: N-terminal GST; dsDNA, one strand shown
# Outline: as §1
# SPIB = SPIB (Homo sapiens, UniProt Q01892 1-262); conditions: protein: recombinant; tags: N-terminal GST; dsDNA, one strand shown
# Outline: as §1
# ELK3 = biological target: T6, ELK3 (Homo sapiens, UniProt P41970 1-407); conditions: protein: recombinant; tags: N-terminal GST; dsDNA, one strand shown
# T6 sequence: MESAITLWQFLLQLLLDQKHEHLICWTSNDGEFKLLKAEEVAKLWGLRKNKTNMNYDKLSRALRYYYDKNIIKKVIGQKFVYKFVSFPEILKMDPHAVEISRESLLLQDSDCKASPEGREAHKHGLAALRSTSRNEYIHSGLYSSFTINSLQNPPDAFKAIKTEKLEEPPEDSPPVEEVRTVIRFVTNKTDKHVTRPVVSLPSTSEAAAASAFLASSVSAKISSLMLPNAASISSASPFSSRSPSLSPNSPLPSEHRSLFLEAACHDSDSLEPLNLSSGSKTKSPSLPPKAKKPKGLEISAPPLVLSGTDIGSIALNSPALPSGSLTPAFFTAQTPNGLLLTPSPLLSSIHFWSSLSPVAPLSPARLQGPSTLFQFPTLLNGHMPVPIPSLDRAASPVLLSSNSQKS
# Outline: as §1
# FEV = biological target: T7, FEV (Homo sapiens, UniProt Q99581 1-238); conditions: protein: recombinant; tags: N-terminal GST; dsDNA, one strand shown
# T7 sequence: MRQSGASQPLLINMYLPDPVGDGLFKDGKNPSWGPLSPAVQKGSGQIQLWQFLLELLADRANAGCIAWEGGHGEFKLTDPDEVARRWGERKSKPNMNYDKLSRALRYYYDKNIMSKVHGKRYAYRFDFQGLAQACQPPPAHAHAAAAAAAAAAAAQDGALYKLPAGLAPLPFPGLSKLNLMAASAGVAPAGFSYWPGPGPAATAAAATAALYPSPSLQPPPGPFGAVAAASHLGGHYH
# Outline: as §1
# ETV5 = ETV5 (Homo sapiens, UniProt P41161 1-510); conditions: protein: recombinant; tags: N-terminal GST; dsDNA, one strand shown
# Outline: as §1
# HSF1 = HSF1 (Homo sapiens, UniProt Q00613 1-529); conditions: protein: recombinant; tags: N-terminal GST; chain copies: 3; dsDNA, one strand shown
# Outline: as §1
# SPIC = biological target: T8, SPIC (Homo sapiens, UniProt Q8N5J4 1-248); conditions: protein: recombinant; tags: N-terminal GST; dsDNA, one strand shown
# T8 sequence: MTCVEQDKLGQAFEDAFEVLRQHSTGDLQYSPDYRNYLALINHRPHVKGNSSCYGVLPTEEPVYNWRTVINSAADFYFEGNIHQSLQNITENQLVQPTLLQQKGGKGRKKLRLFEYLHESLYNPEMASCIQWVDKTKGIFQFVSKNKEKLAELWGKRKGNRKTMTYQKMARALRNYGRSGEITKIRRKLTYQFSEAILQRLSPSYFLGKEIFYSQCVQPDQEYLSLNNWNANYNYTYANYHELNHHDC
# Outline: as §1
# ELF4 = ELF4 (Homo sapiens, UniProt Q99607 1-663); conditions: protein: recombinant; tags: N-terminal GST; dsDNA, one strand shown
# Outline: as §1
# ELK4 = biological target: T9, ELK4 (Homo sapiens, UniProt P28324-2 1-405); conditions: protein: recombinant; tags: N-terminal GST; dsDNA, one strand shown
# T9 sequence: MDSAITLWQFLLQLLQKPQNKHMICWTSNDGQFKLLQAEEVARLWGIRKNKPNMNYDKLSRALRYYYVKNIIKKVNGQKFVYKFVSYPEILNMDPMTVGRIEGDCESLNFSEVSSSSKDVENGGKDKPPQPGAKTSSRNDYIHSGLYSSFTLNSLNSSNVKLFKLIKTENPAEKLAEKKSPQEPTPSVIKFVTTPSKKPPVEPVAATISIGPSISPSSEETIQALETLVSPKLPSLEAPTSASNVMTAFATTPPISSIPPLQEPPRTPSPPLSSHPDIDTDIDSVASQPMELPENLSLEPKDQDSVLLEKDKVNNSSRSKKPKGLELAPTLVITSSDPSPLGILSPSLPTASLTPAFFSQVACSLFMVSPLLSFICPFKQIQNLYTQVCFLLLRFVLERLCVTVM
# Outline: as §1
# ETV2 = biological target: T10, ETV2 (Homo sapiens, UniProt O00321 1-342); conditions: protein: recombinant; tags: N-terminal GST; dsDNA, one strand shown
# T10 sequence: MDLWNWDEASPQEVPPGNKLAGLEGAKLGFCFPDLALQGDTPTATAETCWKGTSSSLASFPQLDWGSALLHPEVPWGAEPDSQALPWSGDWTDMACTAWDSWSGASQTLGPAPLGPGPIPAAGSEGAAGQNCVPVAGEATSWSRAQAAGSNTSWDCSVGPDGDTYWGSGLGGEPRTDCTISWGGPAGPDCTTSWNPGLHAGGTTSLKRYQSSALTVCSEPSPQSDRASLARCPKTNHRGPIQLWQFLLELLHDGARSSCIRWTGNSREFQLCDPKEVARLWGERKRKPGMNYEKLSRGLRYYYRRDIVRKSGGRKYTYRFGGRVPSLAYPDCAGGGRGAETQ
# Outline: as §1
# ELF3 = biological target: T11, ELF3 (Homo sapiens, UniProt P78545 1-371); conditions: protein: recombinant; tags: N-terminal GST; dsDNA, one strand shown
# T11 sequence: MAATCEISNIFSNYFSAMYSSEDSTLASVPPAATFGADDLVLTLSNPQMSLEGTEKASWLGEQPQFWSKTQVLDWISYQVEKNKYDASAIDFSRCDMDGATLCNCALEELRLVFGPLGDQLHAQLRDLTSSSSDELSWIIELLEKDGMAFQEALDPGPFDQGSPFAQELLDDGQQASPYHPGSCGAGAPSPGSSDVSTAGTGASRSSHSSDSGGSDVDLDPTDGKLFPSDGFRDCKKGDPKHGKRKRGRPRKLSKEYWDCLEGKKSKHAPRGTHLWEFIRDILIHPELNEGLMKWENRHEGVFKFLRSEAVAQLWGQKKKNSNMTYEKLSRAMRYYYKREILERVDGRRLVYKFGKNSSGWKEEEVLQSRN
# Outline: as §1
# CRX = CRX (Homo sapiens, UniProt O43186 1-299); conditions: protein: recombinant; tags: N-terminal GST; dsDNA, one strand shown
# Outline: as §1
# ETV1 = ETV1 (Homo sapiens, UniProt P50549 1-477); conditions: protein: recombinant; tags: N-terminal GST; dsDNA, one strand shown
# Outline: as §1
# ELF1, sequence (P32519 whole entry): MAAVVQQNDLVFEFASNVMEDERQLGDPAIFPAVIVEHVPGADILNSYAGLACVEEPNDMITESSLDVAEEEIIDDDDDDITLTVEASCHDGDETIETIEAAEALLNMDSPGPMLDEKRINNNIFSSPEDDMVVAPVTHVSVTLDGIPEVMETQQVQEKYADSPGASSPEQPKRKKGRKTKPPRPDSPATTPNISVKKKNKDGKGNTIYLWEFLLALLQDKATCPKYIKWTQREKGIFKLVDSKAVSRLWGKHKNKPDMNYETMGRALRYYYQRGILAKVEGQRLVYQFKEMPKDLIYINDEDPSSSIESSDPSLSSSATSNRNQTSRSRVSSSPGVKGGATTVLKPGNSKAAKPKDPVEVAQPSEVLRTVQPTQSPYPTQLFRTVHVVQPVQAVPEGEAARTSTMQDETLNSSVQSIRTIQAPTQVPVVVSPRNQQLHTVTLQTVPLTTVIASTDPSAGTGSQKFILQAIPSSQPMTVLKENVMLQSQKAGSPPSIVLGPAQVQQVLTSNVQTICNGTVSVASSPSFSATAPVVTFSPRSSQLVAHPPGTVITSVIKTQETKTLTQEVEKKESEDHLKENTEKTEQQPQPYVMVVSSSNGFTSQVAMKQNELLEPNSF
# ETV5, sequence (P41161 whole entry): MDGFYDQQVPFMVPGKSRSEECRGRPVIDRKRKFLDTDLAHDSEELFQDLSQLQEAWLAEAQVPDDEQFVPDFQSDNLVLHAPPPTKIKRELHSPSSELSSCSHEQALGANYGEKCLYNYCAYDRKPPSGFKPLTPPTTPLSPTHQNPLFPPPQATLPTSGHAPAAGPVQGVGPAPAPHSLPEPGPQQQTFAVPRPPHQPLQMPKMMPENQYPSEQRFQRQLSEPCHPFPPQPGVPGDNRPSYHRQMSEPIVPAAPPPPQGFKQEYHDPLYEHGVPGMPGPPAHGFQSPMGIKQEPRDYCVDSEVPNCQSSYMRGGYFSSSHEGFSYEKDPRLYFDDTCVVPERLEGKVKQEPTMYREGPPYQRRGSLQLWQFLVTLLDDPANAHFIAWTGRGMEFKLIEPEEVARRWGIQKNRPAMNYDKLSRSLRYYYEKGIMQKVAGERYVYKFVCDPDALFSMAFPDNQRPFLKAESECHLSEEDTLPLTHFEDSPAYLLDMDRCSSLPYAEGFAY
# HSF1, sequence (Q00613 whole entry): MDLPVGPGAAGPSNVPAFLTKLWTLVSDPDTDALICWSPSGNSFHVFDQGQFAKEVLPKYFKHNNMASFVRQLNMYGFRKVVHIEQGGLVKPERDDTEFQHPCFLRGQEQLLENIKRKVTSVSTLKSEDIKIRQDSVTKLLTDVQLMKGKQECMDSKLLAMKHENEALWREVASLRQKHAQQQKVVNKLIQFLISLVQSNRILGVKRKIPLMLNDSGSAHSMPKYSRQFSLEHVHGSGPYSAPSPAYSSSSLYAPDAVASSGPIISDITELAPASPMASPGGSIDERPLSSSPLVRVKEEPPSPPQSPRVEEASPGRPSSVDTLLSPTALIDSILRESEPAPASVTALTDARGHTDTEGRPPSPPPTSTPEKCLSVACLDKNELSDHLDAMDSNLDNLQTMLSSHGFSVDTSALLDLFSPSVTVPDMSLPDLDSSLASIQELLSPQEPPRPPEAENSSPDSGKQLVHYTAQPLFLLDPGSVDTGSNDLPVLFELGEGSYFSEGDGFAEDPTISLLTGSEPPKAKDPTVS
# CRX, sequence (O43186 whole entry): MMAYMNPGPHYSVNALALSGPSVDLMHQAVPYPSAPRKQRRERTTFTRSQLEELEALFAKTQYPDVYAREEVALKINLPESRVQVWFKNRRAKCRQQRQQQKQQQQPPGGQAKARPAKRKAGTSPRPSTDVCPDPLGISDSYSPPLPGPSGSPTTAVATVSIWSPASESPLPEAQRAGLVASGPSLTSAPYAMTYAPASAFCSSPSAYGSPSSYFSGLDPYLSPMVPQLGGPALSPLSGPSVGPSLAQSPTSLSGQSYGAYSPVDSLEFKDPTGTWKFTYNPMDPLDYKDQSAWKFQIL
# ETV1, sequence (P50549 whole entry): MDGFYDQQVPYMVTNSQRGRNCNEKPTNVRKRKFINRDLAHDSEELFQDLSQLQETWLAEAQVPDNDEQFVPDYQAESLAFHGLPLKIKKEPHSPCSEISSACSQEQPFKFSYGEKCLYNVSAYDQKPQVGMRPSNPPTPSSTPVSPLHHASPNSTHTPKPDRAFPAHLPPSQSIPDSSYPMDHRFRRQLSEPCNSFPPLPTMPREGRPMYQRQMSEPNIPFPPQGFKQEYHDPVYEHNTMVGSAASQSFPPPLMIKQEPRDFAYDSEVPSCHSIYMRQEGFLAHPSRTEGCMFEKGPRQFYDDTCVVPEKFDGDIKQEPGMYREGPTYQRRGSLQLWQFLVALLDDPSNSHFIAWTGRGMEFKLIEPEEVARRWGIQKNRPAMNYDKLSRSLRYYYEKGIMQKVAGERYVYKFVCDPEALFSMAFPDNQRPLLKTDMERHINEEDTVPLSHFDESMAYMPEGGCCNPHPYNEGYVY
# SPIB, sequence (Q01892 whole entry): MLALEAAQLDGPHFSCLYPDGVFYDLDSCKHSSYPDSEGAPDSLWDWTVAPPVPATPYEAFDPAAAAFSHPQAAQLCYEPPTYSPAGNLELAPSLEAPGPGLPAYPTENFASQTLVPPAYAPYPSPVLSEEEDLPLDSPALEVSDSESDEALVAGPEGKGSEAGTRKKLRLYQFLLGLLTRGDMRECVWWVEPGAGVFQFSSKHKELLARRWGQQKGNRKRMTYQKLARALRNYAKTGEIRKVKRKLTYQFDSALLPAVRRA
# ELF4, sequence (Q99607 whole entry): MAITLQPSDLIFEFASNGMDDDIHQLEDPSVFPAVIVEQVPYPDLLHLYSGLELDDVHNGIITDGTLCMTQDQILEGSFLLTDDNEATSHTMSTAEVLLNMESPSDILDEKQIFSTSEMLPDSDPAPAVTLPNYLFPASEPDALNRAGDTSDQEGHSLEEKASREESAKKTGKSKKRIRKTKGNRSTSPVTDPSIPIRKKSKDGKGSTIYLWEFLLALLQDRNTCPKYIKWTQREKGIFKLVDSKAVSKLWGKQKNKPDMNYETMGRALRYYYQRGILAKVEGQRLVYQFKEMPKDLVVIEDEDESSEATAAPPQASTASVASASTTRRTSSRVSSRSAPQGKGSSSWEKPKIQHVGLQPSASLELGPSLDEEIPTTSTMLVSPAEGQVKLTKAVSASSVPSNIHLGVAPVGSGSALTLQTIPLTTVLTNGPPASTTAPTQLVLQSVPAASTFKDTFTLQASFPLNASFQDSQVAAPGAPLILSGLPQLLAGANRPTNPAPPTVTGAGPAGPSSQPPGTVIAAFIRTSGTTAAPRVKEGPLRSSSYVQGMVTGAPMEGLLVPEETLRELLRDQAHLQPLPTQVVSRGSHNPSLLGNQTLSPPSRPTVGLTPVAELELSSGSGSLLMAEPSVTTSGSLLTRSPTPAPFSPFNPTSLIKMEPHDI
sequence,measurement,setting,value
TTAGCT,binding signal,FLI1,"1.13 fold enrichment (6-mer frequency, TF over GST control)"
same,binding signal,ELK1,"1.21 fold enrichment (6-mer frequency, TF over GST control)"
same,binding signal,GABPA,"1.23 fold enrichment (6-mer frequency, TF over GST control)"
same,binding signal,ERG,"1.15 fold enrichment (6-mer frequency, TF over GST control)"
same,binding signal,ELF1,"1.27 fold enrichment (6-mer frequency, TF over GST control)"
same,binding signal,EHF,"1.2 fold enrichment (6-mer frequency, TF over GST control)"
same,binding signal,SPI1,"1.2 fold enrichment (6-mer frequency, TF over GST control)"
same,binding signal,SPIB,"1.19 fold enrichment (6-mer frequency, TF over GST control)"
same,binding signal,ELK3,"1.18 fold enrichment (6-mer frequency, TF over GST control)"
same,binding signal,FEV,"1.2 fold enrichment (6-mer frequency, TF over GST control)"
same,binding signal,ETV5,"1.2 fold enrichment (6-mer frequency, TF over GST control)"
same,binding signal,HSF1,"1.82 fold enrichment (6-mer frequency, TF over GST control)"
same,binding signal,SPIC,"1.16 fold enrichment (6-mer frequency, TF over GST control)"
same,binding signal,ELF4,"1.28 fold enrichment (6-mer frequency, TF over GST control)"
same,binding signal,ELK4,"1.24 fold enrichment (6-mer frequency, TF over GST control)"
same,binding signal,ETV2,"1.28 fold enrichment (6-mer frequency, TF over GST control)"
same,binding signal,ELF3,"1.18 fold enrichment (6-mer frequency, TF over GST control)"
same,binding signal,CRX,"2.63 fold enrichment (6-mer frequency, TF over GST control)"
same,binding signal,ETV1,"1.2 fold enrichment (6-mer frequency, TF over GST control)"
